Laboratory results reported in PubChem BioAssay AID1159580 (chemical genetic matrix, 2015).
“And” between values parts separate entries of the source, which are not always exact repeats. Equal values may be shown once. Out of some 5,500 compounds screened, about 2,000 (36%) were called active. Not shown: some 18% with an inconclusive outcome. Rule as the data show it: active = normalized growth mostly below about 0.91 (no sharp cut-off); inconclusive = no clear call, values can overlap the other calls; inactive = mostly above about 0.92. This is one part of the list.

Test: chemical genetic growth profiling, strain panel (AID 1159580);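 also: tested at 20 µM; growth read once vehicle control cultures reached saturation at 30 °C; 1 = growth at the plate median or of vehicle wells; lower values mean less growth of the strain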
Settings: S. cerevisiae deletion strains, growth OD

Measured: normalized growth

CC(CCc1ccccc1)NCC(O)c1ccc(O)c(C(N)=O)c1 (stereo not given)
inactive: locus YAL013W, strain DEP1, active compounds read low 1 | locus YAL021C, strain ccr4, active compounds read low 1 | locus YAL026C, strain drs2, active compounds read low 1.01 | locus YAL030W, strain snc1, active compounds read low 0.997 | locus YAL040C, strain CLN3, active compounds read low 1.01 | locus YBL061C, strain skt5, active compounds read low 1.01 | locus YBR009C, strain hhf1, active compounds read low 1 | locus YBR021W, strain FUR4, active compounds read low 1.01 | locus YBR023C, strain chs3, active compounds read low 1.01 | locus YBR171W, strain sec66, active compounds read low 1.01 | locus YBR229C, strain ROT2, active compounds read low 1 | locus YBR231C, strain swc5, active compounds read low 1.01 | locus YBR279W, strain paf1, active compounds read low 1 | locus YCL011C, strain gbp2, active compounds read low 1.01 | locus YCL016C, strain dcc1, active compounds read low 1.01 | locus YCL029C, strain bik1, active compounds read low 1.01 | locus YCL061C, strain MRC1 (second series), active compounds read low 1.01 | locus YCL061C, strain MRC1, active compounds read low 0.997 | locus YCL069W, strain vba3, active compounds read low 1 | locus YCR088W, strain abp1, active compounds read low 1.01 | locus YDL005C, strain med2, active compounds read low 1.01 | locus YDL035C, strain GPR1, active compounds read low 1.01 | locus YDL040C, strain nat1, active compounds read low 1.01 | locus YDL074C, strain BRE1, active compounds read low 0.977 | locus YDL101C, strain DUN1, active compounds read low 1 | locus YDL134C, strain PPH21, active compounds read low 1.02 | locus YDL185W, strain tfp1, active compounds read low 1.01 | locus YDL192W, strain arf1, active compounds read low 1.01 | locus YDR001C, strain nth1, active compounds read low 1.01 | locus YDR069C, strain doa4, active compounds read low 1.01 | locus YDR101C, strain arx1, active compounds read low 0.999 | locus YDR137W, strain rgp1, active compounds read low 1.01 | locus YDR150W, strain NUM1, active compounds read low 1 | locus YDR159W, strain sac3, active compounds read low 1.01 | locus YDR162C, strain NBP2, active compounds read low 1.02 | locus YDR195W, strain ref2 1.01 | locus YDR297W, strain sur2, active compounds read low 1.01 | locus YDR318W, strain mcm21, active compounds read low 1.02 | locus YDR334W, strain swr1, active compounds read low 0.99 | locus YDR335W, strain msn5, active compounds read low 1 | locus YDR363W, strain ESC2, active compounds read low 1 | locus YDR388W, active compounds read low 1.02 | locus YDR392W, strain spt3, active compounds read low 1 | locus YDR502C, strain sam2, active compounds read low 1.01 | locus YEL003W, strain gim4, active compounds read low 0.999 | locus YEL037C, strain rad23, active compounds read low 1 | locus YEL061C, strain CIN8 (second series), active compounds read low 1.01 | locus YEL061C, strain CIN8, active compounds read low 0.997 | locus YER002W, strain NOP16, active compounds read low 1.03 | locus YER015W, strain faa2, active compounds read low 0.997 | locus YER016W, strain bim1, active compounds read low 1 | locus YER110C, active compounds read low 1.02 | locus YER111C, strain swi4, active compounds read low 1.01 | locus YER155C, strain BEM2 (second series), active compounds read low 1.01 | locus YER155C, strain BEM2, active compounds read low 1 | locus YER167W, strain BCK2, active compounds read low 1.02 | locus YFR010W, strain ubp6, active compounds read low 1 | locus YGL078C, strain dbp3, active compounds read low 1.01 | locus YGL086W, strain mad1, active compounds read low 1.01 | locus YGL167C, strain pmr1, active compounds read low 1 | locus YGL173C, strain kem1, active compounds read low 1.01 | locus YGL227W, strain vid30, active compounds read low 1.02 | locus YGL240W, strain doc1, active compounds read low 1 | locus YGL248W, strain PDE1, active compounds read low 0.992 | locus YGL253W, strain hxk2, active compounds read low 1 | locus YGR078C, strain PAC10, active compounds read low 0.985 | locus YGR135W, strain pre9, active compounds read low 1.05 | locus YGR252W, strain gcn5, active compounds read low 0.996 | locus YHR013C, strain ard1, active compounds read low 1 | locus YHR027C, strain rpn1, active compounds read low 1 | locus YHR030C, strain SLT2, active compounds read low 1 and 1.02 | locus YHR079C, strain IRE1 (second series), active compounds read low 1.02 | locus YHR079C, strain IRE1, active compounds read low 1.04 | locus YHR094C, strain hxt1, active compounds read low 1.02 | locus YHR129C, strain ARP1, active compounds read low 1.01 | locus YHR142W, strain chs7, active compounds read low 1.02 | locus YHR200W, strain rpn10, active compounds read low 1.01 | locus YIL066C, strain RNR3, active compounds read low 0.995 | locus YIL073C, strain SPO22, active compounds read low 1.1 | locus YIL125W, strain kgd1, active compounds read low 1.01 | locus YIR030C, strain dcg1, active compounds read low 1.03 | locus YJL092W, strain hpr5, active compounds read low 1.01 | locus YJL095W, strain BCK1 (second series), active compounds read low 1.01 | locus YJL095W, strain BCK1, active compounds read low 0.981 and 1.05 | locus YJL115W, strain asf1, active compounds read low 1 | locus YJL129C, strain trk1, active compounds read low 1 | locus YJL134W, strain LCB3, active compounds read low 1 | locus YJL154C, strain vps35, active compounds read low 1 | locus YJL164C, strain tpk1, active compounds read low 0.996 | locus YJL166W, strain qcr8, active compounds read low 1 | locus YJL168C, strain set2, active compounds read low 1.01 | locus YJL187C, strain SWE1 (second series), active compounds read low 0.983 | locus YJL187C, strain SWE1, active compounds read low 1.01 | locus YJR043C, strain POL32, active compounds read low 0.986 | locus YJR066W, strain TOR1, active compounds read low 0.977
